The labels stand for the following.
B1: Caulobacter ParB omega fusion; a variant is named by its letters at X, in order, B8GW30 (parent)
chain: MESVVVGEPGMSEGRRGLGRGLSALLGEVDAAPAQAPGEQLGGSREAPIEILQRNPDQPRRTFREEDLEDLSNSIREKGVLQPILVRPSPDTAGEYQIVAGERAWRAAQRAGLKTVPIMVRELDDLAVLEIGIIENVQRADLNVLEEALSYKVLMEKFERTQENIAQTIGKSXSHVANXMRLLXLPDEVQSYLVSGELTAXHARAIAAAADPVALAKQIIEGGLSVRETEALARKAPNLSAGKSKGGRPPRVKDTDTQALESDLSSVLGLDVSIDHRGSTGTLTITYATLEQLDDLCNRLTRGI

The full ranking holds about 81,000 sequences; the median of “one-hybrid fitness for binding NBS DNA” is about -0.1, and the highest 2% start at about 0.36. The sample holds the highest values, similar sequences and a random draw of the others, so the mix is not that of the screen.

The assay covers variants of B1. Nature of the assay: one-hybrid fitness for binding NBS DNA (the Noc-binding site; scaled: cognate 1, non-cognate 0); higher = stronger binding. Particulars: with NBS DNA site. The gist of the method:
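Bacterial one-hybrid selection in E. coli USO rpoZ- hisB- pyrF- with a HIS3 reporter carrying the site 19 bp from the promoter, screening Caulobacter ParB libraries with four specificity codons randomised (NNS). Cells grew 48 hours at 37°C on M9-minus-histidine plus 0.1 mM IPTG and 5 mM 3-AT. Plasmids before and after selection were Illumina-sequenced, three replicate libraries pooled, and variants under 10 reads dropped. Fitness is the log change in variant-to-wild-type read ratio, rescaled to cognate 1, non-cognate 0.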
For the variant NNIR, the “one-hybrid fitness for binding NBS DNA” value is at most 0.2. LTMG: the “one-hybrid fitness for binding NBS DNA” value is at most 0.2. For YGMS the value was at most 0.2. As for RDGN, the “one-hybrid fitness for binding NBS DNA” value was at most 0.2. For the variant AVNT, the “one-hybrid fitness for binding NBS DNA” value is at most 0.2. For WVRG the value was at most 0.2; for LRPM, at most 0.2; for KTIT, at most 0.2. For DVIS the value was at most 0.2; for LRVF, at most 0.2. On to QCKF, for which the “one-hybrid fitness for binding NBS DNA” value was determined as 0.387. To QPKF belongs at most 0.2; to QTKF, 0.43. Regarding QTVF, the “one-hybrid fitness for binding NBS DNA” value was at most 0.2. For QRKF the value was 0.405; for QSKF, 0.29. For QTLF the value was at most 0.2.

As to QRVF, the “one-hybrid fitness for binding NBS DNA” value was at most 0.2. On to QRPF, for which the “one-hybrid fitness for binding NBS DNA” value was at most 0.2.

For the variant ASVE, the “one-hybrid fitness for binding NBS DNA” value was at most 0.2.

For the variant QMSV, the “one-hybrid fitness for binding NBS DNA” value is at most 0.2. For QFMT the value was at most 0.2; for SSYL, at most 0.2; for ETES, at most 0.2. For the variant RVIR, the “one-hybrid fitness for binding NBS DNA” value was 0.242. On to VVRC, for which the “one-hybrid fitness for binding NBS DNA” value is at most 0.2. To HHPQ belongs at most 0.2; to VVGI, at most 0.2; to EYWD, at most 0.2. Consider RYRA, for which the “one-hybrid fitness for binding NBS DNA” value came out at 0.367. To RMDA belongs at most 0.2; to RTDA, at most 0.2. With RYYA, the “one-hybrid fitness for binding NBS DNA” value is at most 0.2.

On to RTRA, for which the “one-hybrid fitness for binding NBS DNA” value was 0.446.

With RPRA, the “one-hybrid fitness for binding NBS DNA” value is at most 0.2.

As to RYDA, the “one-hybrid fitness for binding NBS DNA” value is at most 0.2.

Turning to RMYA, the “one-hybrid fitness for binding NBS DNA” value was at most 0.2. To RMRA belongs 0.409; to RCRA, 0.422; to RSRA, 0.317.

RTYA: the “one-hybrid fitness for binding NBS DNA” value is 0.268.

As to GMVG, the “one-hybrid fitness for binding NBS DNA” value is at most 0.2. For the variant QAEN, the “one-hybrid fitness for binding NBS DNA” value is at most 0.2. For LNQS the value was at most 0.2.

Take QLYL: the “one-hybrid fitness for binding NBS DNA” value was at most 0.2. To PLQD belongs at most 0.2; to RKYA, 0.344; to RKDA, at most 0.2. For RKRA the value was 0.45; for LPLA, at most 0.2. To AQDR belongs at most 0.2. On to LIAK, for which the “one-hybrid fitness for binding NBS DNA” value was at most 0.2.

In the case of RQKC, the “one-hybrid fitness for binding NBS DNA” value came to 0.381. In the case of RQKN, the “one-hybrid fitness for binding NBS DNA” value came out at 0.214.

Regarding RQKD, the “one-hybrid fitness for binding NBS DNA” value is at most 0.2. With RQKH, the “one-hybrid fitness for binding NBS DNA” value worked out at 0.376. As to RQKP, the “one-hybrid fitness for binding NBS DNA” value is at most 0.2. To RQVH belongs at most 0.2; to RQYC, at most 0.2; to RQVC, at most 0.2. For RQKS the value was 0.581. Regarding PEWV, the “one-hybrid fitness for binding NBS DNA” value is at most 0.2. For NNCS the value was at most 0.2; for ASVF, at most 0.2. For CPDH the value was at most 0.2; for EDYG, at most 0.2; for PTEW, at most 0.2. With LKYT, the “one-hybrid fitness for binding NBS DNA” value is at most 0.2. To VKLR belongs at most 0.2; to WHHR, at most 0.2; to CGEV, at most 0.2. As for PNVE, the “one-hybrid fitness for binding NBS DNA” value is at most 0.2.

With RKKV, the “one-hybrid fitness for binding NBS DNA” value came out at 0.277. For WVQL the value was at most 0.2; for KCVT, at most 0.2.

Take KPKT: the “one-hybrid fitness for binding NBS DNA” value is at most 0.2. In the case of KRVT, the “one-hybrid fitness for binding NBS DNA” value was 0.547. To KRKT belongs 0.66; to KPVT, at most 0.2; to KCKT, 0.212. With CLTC, the “one-hybrid fitness for binding NBS DNA” value is at most 0.2. To AGTG belongs at most 0.2; to LNTG, at most 0.2. For GMVQ the value was at most 0.2; for PNQS, at most 0.2; for SNTG, at most 0.2. To AFGR belongs at most 0.2; to RKNW, at most 0.2. Regarding QVHT, the “one-hybrid fitness for binding NBS DNA” value was 0.373. For the variant QVNH, the “one-hybrid fitness for binding NBS DNA” value was at most 0.2. For the variant QVPT, the “one-hybrid fitness for binding NBS DNA” value was at most 0.2. For QVHS, the “one-hybrid fitness for binding NBS DNA” value turned out to be 0.296.

For QVNT, the “one-hybrid fitness for binding NBS DNA” value is 0.44.

QVHP: the “one-hybrid fitness for binding NBS DNA” value was at most 0.2. To QVDT belongs at most 0.2; to QVRT, 0.56. On to QVYT, for which the “one-hybrid fitness for binding NBS DNA” value was determined as 0.268.

The record behind these values is a collection of fitness landscapes (doi:10.1016/j.celrep.2020.107928).
